According to PubChem BioAssay AID624481 (The Scripps Research Institute Molecular Screening Center, 2012):
Active and inactive are the calls of the source. Cut-off read from the data, not from the text of the source: active = inhibition above about 50%; inactive = the rest.

The compounds below were run against Prolyl endopeptidase-like (Mus musculus) (UniProt Q8C167) (assay: mouse PREPL enzyme inhibition by screening hits – biochemical, gel-based competitive ABPP, fluorescence, HTS hits, PREPL inhibitor project (AID 624481)). Settings: purified mouse PREPL, at 20 µM, active compounds read high.
Chain of Prolyl endopeptidase-like (Mus musculus) (Q8C167 whole entry, looked up): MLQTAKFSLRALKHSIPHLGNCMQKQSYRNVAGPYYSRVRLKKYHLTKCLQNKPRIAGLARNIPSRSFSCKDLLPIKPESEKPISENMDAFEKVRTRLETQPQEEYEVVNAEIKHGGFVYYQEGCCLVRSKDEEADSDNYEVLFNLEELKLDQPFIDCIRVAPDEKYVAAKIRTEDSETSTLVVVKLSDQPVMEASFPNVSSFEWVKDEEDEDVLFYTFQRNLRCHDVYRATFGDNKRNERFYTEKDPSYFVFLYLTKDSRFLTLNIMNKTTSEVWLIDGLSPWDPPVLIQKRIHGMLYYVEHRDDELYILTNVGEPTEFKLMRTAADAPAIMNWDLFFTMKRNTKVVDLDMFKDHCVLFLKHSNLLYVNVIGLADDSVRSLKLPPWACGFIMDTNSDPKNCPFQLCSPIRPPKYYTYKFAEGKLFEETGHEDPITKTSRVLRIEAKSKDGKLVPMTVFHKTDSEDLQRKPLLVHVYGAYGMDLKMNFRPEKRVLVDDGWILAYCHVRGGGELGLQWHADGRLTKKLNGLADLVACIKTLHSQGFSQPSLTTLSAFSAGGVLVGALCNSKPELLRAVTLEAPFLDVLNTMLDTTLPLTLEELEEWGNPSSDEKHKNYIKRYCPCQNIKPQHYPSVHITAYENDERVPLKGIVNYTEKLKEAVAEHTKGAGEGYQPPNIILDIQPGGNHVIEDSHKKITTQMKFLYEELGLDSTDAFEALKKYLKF

Row | Structure (SMILES) | inhibition
1 | CCCCN1C(=N)N([C@@H](CN2CCC[C@H]2CN2C(N)=NC[C@@H]2Cc2ccccc2)C(C)C)C[C@H]1Cc1ccccc1 | -44% (inactive)
2 | O=C(Cc1ccc(Cl)cc1)Nc1ccc(N2CCN(C(=O)c3ccco3)CC2)cc1 | -61% (inactive)
3 | Cc1c(C#N)c(N=CN(C)C)c(C(=O)c2ccc(Br)cc2)n1-c1ccc(Cl)cc1 | -59% (inactive)
4 | c1ccc(-c2nc3ccccn3c2NC2CCCC2)nc1 | -69% (inactive)
5 | Nc1cc([N+](=O)[O-])cc2oc(-c3ccccc3)cc12 | -25% (inactive)
6 | CN(CC(=O)Nc1ccc(Cl)cc1)C(=O)c1cccc(S(=O)(=O)N2CCN(Cc3ccccc3)CC2)c1 | 1% (inactive)
7 | NC(=O)[C@@H]1CCCNc2c(I)cc([N+](=O)[O-])cc2C(=O)N[C@@H](CCCN=C(N)N)C(=O)N[C@@H](CCCN=C(N)N)C(=O)N1 | -77% (inactive)
8 | CCC(=O)N1CCN(c2ccc(NC(=O)COc3cccc(C)c3C)cc2)CC1 | -49% (inactive)
9 | CC(C)[C@H](CN1CCC[C@H]1CN1C(N)=NC[C@H]1C(C)C)N1C[C@@H](Cc2ccccc2)N(CCCC2CCCC2)C1=N | 92% (active)
10 | Cc1c(NCc2cc(Cl)cc(Cl)c2O)c(=O)n(-c2ccccc2)n1C | -28% (inactive)
11 | O=c1[nH]c2ccc(NCc3ccccc3OCc3ccc(Cl)cc3)cc2[nH]1 | -43% (inactive)
12 | C#CCOCCOCCOCCNc1nc(N2CCN(C(=O)C(Cc3ccc(O)cc3)n3cc(C(N)CC(C)C)nn3)CC2)nc(N2CCN(C(=O)C(Cc3cc4ccccc4[nH]3)n3cc(C(N)Cc4ccc(O)cc4)nn3)CC2)n1 (configuration not stated) | -100% (inactive)
